Screening results deposited in PubChem by National Center for Advancing Translational Sciences (NCATS).
Shown is part of a subset that was picked to be rich in hits.
SARS PLP yeast: qHTS of Yeast-based Assay for SARS-CoV PLP | 0.19% of 330,000 active | AID 485353, 2010 | Potency, µM (highest dose often 32.9 µM), hits mostly activators | S. cerevisiae expressing SARS-CoV PLpro, growth rescue; calls by dose curve; further: nearly all actives have a fitted effect of over 55% in size
AMA1-RON2 inh: qHTS for Inhibitors of AMA1-RON; Towards Development of Antimalarial Drug Lead: Primary Screen; Potency, µM (doses to about 58.2 µM), actives largely listed as inhibitors; 0.2% of 360,000 active; AlphaScreen AMA1-biotinylated RON2 peptide binding; further: nearly all actives have a fitted effect of over 45% in size
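AMA1 (3D7) with his tag at 25 nM final met compounds first, then biotinylated RON2 peptide at 25 nM; detection used donor plus acceptor beads, 10 µg/mL apiece, read by AlphaScreen after 30 min at room temperature.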
AmpC inh no detg: qHTS Inhibitors of AmpC Beta-Lactamase (assay without detergent) | 0.52% of 330,000 active | P00811 | AmpC nitrocefin hydrolysis, absorbance 480 nm, 0.0001% Triton | AID 485341, 2010 | Potency, µM (series often up to 57.1 µM), actives largely listed as inhibitors; further: nearly all actives have a fitted effect of over 20% in size
Target sequence (P00811 whole entry, looked up): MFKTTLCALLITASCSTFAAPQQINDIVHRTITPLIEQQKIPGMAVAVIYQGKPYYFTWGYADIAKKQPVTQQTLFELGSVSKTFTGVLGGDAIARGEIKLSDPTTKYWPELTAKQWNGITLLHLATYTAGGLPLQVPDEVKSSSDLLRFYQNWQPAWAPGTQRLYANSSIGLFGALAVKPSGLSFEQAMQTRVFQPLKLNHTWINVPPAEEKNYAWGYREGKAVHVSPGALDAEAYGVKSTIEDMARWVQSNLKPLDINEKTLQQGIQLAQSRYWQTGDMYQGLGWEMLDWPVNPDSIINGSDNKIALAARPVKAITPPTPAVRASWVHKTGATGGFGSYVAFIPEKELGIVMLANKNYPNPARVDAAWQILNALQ
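20 mM phosphate pH 7.0 + 0.01% (detergent screen) or 0.0001% Triton X-100; 5.3 nM AmpC reagent; cpd preinc 15 min RT; nitrocefin (800 uM stock) to start; A480 q20 s × 4 min; Activity was normalised to no-enzyme and no-compound control wells.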
CHX counter: Cycloheximide Counterscreen for Small Molecule Inhibitors of Shiga Toxin; max response, %; cell reporter, cycloheximide protein synthesis inhibition counterscreen; 12% of 300,000 active; in the data active means max response mostly above about 13%, no sharp cut-off; inactive means mostly below about 14%; further: read at 38.3 µM for the half of the compounds with a filed dose
Shiga inhibitor: A qHTS for Small Molecule Inhibitors of Shiga Toxin. Vero cells, Shiga toxin protein synthesis inhibition reporter. inhibition, % at 38.7 µM. 9.2% of 290,000 active; in the data active means inhibition mostly above about 28%, no sharp cut-off; inactive means mostly below about 43%
AmpC detergent: qHTS Inhibitors of AmpC Beta-Lactamase (assay with detergent); AmpC hydrolysis of nitrocefin, absorbance 480 nm, 0.01% Triton; Potency, µM (top dose mostly 114 µM), hits mostly inhibitors; 0.041% of 370,000 active; further: nearly all actives have a fitted effect of over 25% in size
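AmpC (5.3 nM in the dispensed reagent) in 20 mM phosphate pH 7.0 with 0.01% (detergent screen) or 0.0001% Triton X-100 was preincubated with compounds for 15 min at room temperature. Nitrocefin was then added from an 800 uM solution, and hydrolysis was followed at 480 nm.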
Large screens that a line does not name were inactive. Unless noted, the call rests on the fitted dose curve; in most records, active means well fitted curve in the direction sought with a large enough effect; inconclusive means small, poorly fitted or top-dose-only effect, or another doubt; inactive means no such curve, though single readings can be large; an effect the other way counts as inactive or inconclusive.

COc1cccc(NC(=O)CSc2nnc(Cc3cccn3C)n2-c2ccc(F)cc2)c1	CHX counter 19, Shiga inhibitor 29, AmpC detergent inconclusive
COc1ccc(CCNC(=O)c2ccncc2)cc1OC	none
COc1cc(NS(=O)(=O)c2ccc(N/C=C\C(=O)c3ccc(F)cc3)cc2)nc(OC)n1	SARS PLP yeast inconclusive, CHX counter 71, Shiga inhibitor 94
c1ccc2oc(SCc3nc4ccccc4s3)nc2c1	CHX counter 43, Shiga inhibitor active (no result: SARS PLP yeast, AmpC inh no detg)
COc1ccc(NC(=O)c2c(NCc3cccs3)sc3c2CCCC3)cc1	none (no result: SARS PLP yeast, AMA1-RON2 inh, AmpC inh no detg, CHX counter, Shiga inhibitor)
COc1ccc(CNC(=O)COC(=O)c2ccc3c(c2)OCCO3)cc1	none
CCC(O)C1CCN(C(=O)c2cc(COc3ccc(F)cc3F)on2)CC1 (centres undefined)	none
O=C1CCC(=O)N1CCc1c[nH]c2ccccc12	none
Fc1ccc(CNc2ccc(CNc3ncn[nH]3)cc2)cc1	CHX counter 22
Cc1ccc(C(=O)NCc2ccc3c(c2)OCO3)cc1Cl	CHX counter 18
Cc1onc(-c2ccccc2)c1C(=O)OCC(=O)c1ccccc1	none
Cn1ncc([N+](=O)[O-])c1C(=O)N1CCOCC1	AmpC detergent inconclusive
NC(=O)c1c[nH]c2ccccc12	AmpC detergent inconclusive
COc1ccc(Cc2nnc(-c3ccccc3)o2)cc1	CHX counter 44, Shiga inhibitor 43
O=C(/C=C/c1ccccc1)NCCOc1ccccc1	CHX counter 39, Shiga inhibitor 77
COc1ccc(-c2nc(NC(C)=O)sc2-c2ccc(OC)cc2)cc1	none
C/C(=C\C(=O)C(F)(F)F)Nc1cc(C)cc(C)c1	none
CN(C)CCC(c1ccccc1)c1ccccn1 (centres undefined)	none
c1ccc2[nH]c(CSc3nccs3)nc2c1	CHX counter 23, Shiga inhibitor 75, AmpC detergent inconclusive
CC(=O)Nc1ccc(N2CCN(c3ccc(C(F)(F)F)cn3)CC2)nc1	none
CC(=O)Nc1ccc(-c2cn3ccsc3n2)cc1	CHX counter 30, Shiga inhibitor 62
COc1ccc(-c2nc(N)n(C(C)=O)n2)cc1	AmpC detergent inconclusive
CCOCC(=O)N1CCc2ccccc21	none
CC(C)NC(=O)c1ccccc1NC(=O)Cc1ccc([N+](=O)[O-])cc1	none
COc1ccc(OC)c(Cc2nnc(CCC(=O)N3CCN(C4CCCC4)CC3)o2)c1	CHX counter 40, Shiga inhibitor 99
Cc1cc(C)nc(SCCCn2c(=O)[nH]c3ccccc32)n1	AmpC detergent inconclusive
COc1cc(C2N(c3ccccc3)CCN2c2ccccc2)cc(OC)c1OC	CHX counter 13
CCSc1ncnc2c1oc1ccccc12	AmpC detergent inconclusive
CCCCCn1c(CNC(=O)c2ccccc2)nc2ccccc21	none (no result: SARS PLP yeast, AMA1-RON2 inh, AmpC inh no detg, CHX counter, Shiga inhibitor)
CN(CCc1cnn(C)c1)Cc1cn[nH]c1-c1ccc(-c2ccccc2)cc1	CHX counter 17, Shiga inhibitor 43
Cc1ccc(OCCSc2nc(N)cc(N)n2)cc1	CHX counter 53, Shiga inhibitor 130
Cc1ccc(OCc2nc(-c3ccccc3)no2)cc1	CHX counter 44.9, Shiga inhibitor 84.5
Cc1sc(NC(=O)c2cc3ccccc3oc2=O)c(C(=O)OC(C)C)c1-c1ccccc1	none
COc1ccccc1NS(=O)(=O)c1cc(NC(=O)c2cnccn2)ccc1N1CCOCC1	none
Cc1cc(C)c(OCCCON2C(=O)CCC2=O)c(Br)c1	none
COc1cc(C(=O)OCc2ccc(C)cc2)cc(NC(=O)c2cccs2)c1OC	none
COc1ccc(-c2csc(Nc3cc(C)ccn3)n2)cc1C	CHX counter 62, Shiga inhibitor 120
Fc1ccc(/C=N/Nc2nc3ccccc3[nH]2)cc1F	CHX counter 36, Shiga inhibitor 118
CCOC(=O)C1C(=O)Oc2ccc3ccccc3c2C1C1CCOC1=O (centres undefined)	AmpC detergent inconclusive
COc1cc(C(=O)C(=O)c2ccc(O)c(OC)c2)ccc1O	CHX counter active, Shiga inhibitor 51
CC1CCCN(CCCOc2ccc(Cl)cc2Br)C1 (centres undefined)	CHX counter 37, Shiga inhibitor 103
CCOc1cc(C)ccc1OCc1nnc(SCC(=O)c2cccc([N+](=O)[O-])c2)n1CC	none
Cc1cc(NC(=O)c2ccc3c(c2)OCCO3)cc(-c2nc3ccccc3o2)c1O	none (no result: SARS PLP yeast, AMA1-RON2 inh, AmpC inh no detg, CHX counter, Shiga inhibitor)
CN(CC(=O)Nc1ccc(C#N)cc1)Cc1ccc(Cl)cc1Cl	none
COc1cccc(/C(C)=N/NC(=O)c2cc(-c3cccnc3)nc3ccccc23)c1	none
CC(C)(C)c1ccc(OCc2ccc(C(=O)N/N=C3\CC4CC=CC34)cc2)cc1 (centres undefined)	CHX counter 16.8, AmpC detergent inconclusive
CCOC(=O)c1sc(Nc2ccccc2)nc1C	CHX counter 52, Shiga inhibitor 56
CCOc1ccc(N2C(=O)C(Cl)=C(Nc3ccccc3O)C2=O)cc1	CHX counter 37, Shiga inhibitor 97
COc1ccc(-c2ccnc(-c3ccncc3)n2)cc1	none
CCOC(=O)N1CCC(NC(=O)c2ccc3c(c2)sc2nc(-c4cccc(OC)c4)cn23)CC1	none (no result: AMA1-RON2 inh)
Cc1ccc2c(n1)sc1c(-c3ccc(Br)cc3)c(C#N)c(N)nc12	none
O=c1c2ccccc2[nH]c2ccc(O)cc12	none
NNc1nc(-c2ccccc2)nc2sc3c(c12)CCCC3	CHX counter 62.0, Shiga inhibitor 108.6
O=C(Nc1ccccc1)c1ccc(-c2ccccc2C(F)(F)F)o1	CHX counter 46, Shiga inhibitor 73, AmpC detergent inconclusive
COc1ccc(C(=O)Nc2cccnc2)cc1OC	CHX counter 13
Cc1ccc(C(=O)N/N=C/c2ccc(-c3ccccc3[N+](=O)[O-])o2)cn1	CHX counter 19
COCCCNC(=O)C[C@@H]1C[C@@]2(C(=O)OC)CCCCC=C2N(Cc2cccc3ccccc23)C1=O	none (no result: SARS PLP yeast, AmpC inh no detg, CHX counter, Shiga inhibitor, AmpC detergent)
CC(C)(C)c1cc(OC(=O)c2ccccc2F)ccc1O	Shiga inhibitor 33
OCCN=Cc1c(O)[nH]c2ccccc12	none
CCOC(=O)COn1c(=O)c(-c2ccc(Br)cc2)[n+]([O-])c2ccccc21	none
CO/N=C(\Cn1ncc(N2CCCC2)c(Cl)c1=O)c1ccc(Cl)cc1	AmpC detergent inconclusive
